Source: PubChem
HT1080 IDH1KD tx: HT-1080 IDH1 knockdown cell toxicity (counter line); HT-1080 IDH1 knockdown viability, ATP luminescence, 48 h; Potency, µM (highest dose often 46.1 µM), for the others: at the highest dose activity, negative = toxicity, most hits filed as cytotoxic; 360,000 compounds, 2% hits; AID 686971;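 also: potency is read from the fitted curve at half-maximal effect; 0% = DMSO wells and -100% = cell-free medium wells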
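In this qHTS, HT-1080 cells depleted of IDH1 are exposed for 48 h at 37 °C to compound titrations. Toxicity is scored from CellTiter-Glo luminescence, with DMSO as full viability and medium alone as none.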
DT40 TDP1 no CPT: qHTS for Inhibitors of human tyrosyl-DNA phosphodiesterase 1 (TDP1): qHTS in cells in absence of CPT; Potency, µM (series often up to 46.2 µM), for inactives: top-dose activity change, negative = growth inhibition, hits mostly inhibitors; DT40 Tdp1-/- hTDP1 cells, no CPT, ATP luminescence, 48 h; 420,000 compounds, 15% hits; AID 686978, 2013; also: potency is read from the fitted curve at half-maximal effect; nearly all actives have a fitted effect of over 55% in size
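DT40 Tdp1-/-;hTDP1 cells, no CPT (DMSO vehicle only), 400 cells/well; compounds pin-transferred; ≥48 hr, 37 °C; CellTiter-Glo 30 min RT dark, luminescence read.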
HT1080-NT tox: kills 2HG-producing HT-1080-NT fibrosarcoma cells. Potency, µM (highest dose often 46.1 µM), for inactives: at the top dose activity, negative = less viability, most hits filed as cytotoxic. 360,000 compounds, 1.6% hits. HT-1080-NT fibrosarcoma viability, CellTiter-Glo ATP luminescence, 48 h. AID 686970;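 also: NT is the 2HG producing partner of a matched IDH1 knockdown line; potency is read from the fitted curve at half-maximal effect; 0% = DMSO-treated cells and -100% = media-only wells without cells; nearly all actives have a fitted effect of over 55% in size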
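Luminescent CellTiter-Glo readout after 48 hours of compound exposure at 37 degrees C defined viability of HT-1080-NT cells. Activity was normalized to DMSO wells and cell-free media wells; concentration-response curves were fitted and assigned curve classes.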
ALOX12 inh: blocks human arachidonate 12S-lipoxygenase; P18054; purified 12hLO, xylenol orange hydroperoxide absorbance; Potency, µM (titrated, usually from 108 µM), for the others: at the highest dose activity change, negative = inhibition, most hits filed as inhibitors; 580,000 compounds, 1.1% hits; also: potency is read from the fitted curve at half-maximal effect
Target sequence (P18054 whole entry, looked up): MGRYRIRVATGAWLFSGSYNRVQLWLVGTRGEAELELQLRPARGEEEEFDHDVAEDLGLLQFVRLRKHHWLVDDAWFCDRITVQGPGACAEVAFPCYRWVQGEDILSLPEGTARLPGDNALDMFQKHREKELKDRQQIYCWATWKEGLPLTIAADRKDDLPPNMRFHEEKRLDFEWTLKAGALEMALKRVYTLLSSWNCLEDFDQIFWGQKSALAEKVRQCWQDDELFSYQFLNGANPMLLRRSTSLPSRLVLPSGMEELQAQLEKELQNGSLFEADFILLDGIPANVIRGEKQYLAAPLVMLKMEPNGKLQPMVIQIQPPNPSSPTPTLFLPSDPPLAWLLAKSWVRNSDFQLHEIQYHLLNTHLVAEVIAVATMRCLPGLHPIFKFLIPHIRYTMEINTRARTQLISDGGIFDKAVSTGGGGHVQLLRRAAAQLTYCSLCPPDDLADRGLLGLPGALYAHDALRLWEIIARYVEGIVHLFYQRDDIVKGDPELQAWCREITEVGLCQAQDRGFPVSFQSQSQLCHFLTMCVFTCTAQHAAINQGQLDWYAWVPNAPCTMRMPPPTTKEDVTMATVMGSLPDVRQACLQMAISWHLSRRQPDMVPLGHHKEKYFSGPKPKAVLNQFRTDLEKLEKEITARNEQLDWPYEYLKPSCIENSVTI
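Purified human 12hLO (150 nM final) in 25 mM Hepes, 0.01% Triton X-100, pH 7.0 was preincubated 15 min at room temperature with compound. Then 40 uM arachidonic acid was added, 30 min. Hydroperoxide was read by Fe-XO absorbance ratio 573/405 nm.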
IL1B secr inh: inhibitors of inflammasome signaling (IL-1 beta secretion). 360,000 compounds, 4.7% hits. AID 743279. THP-1 LPS/ATP IL-1B secretion, AlphaLISA, 16 h; hits give low values. activity change, % at 57.5 µM; in the data active = activity change below about -50%; inconclusive = mostly about -30% to -49%
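Secreted IL-1B measured by AlphaLISA bead assay after 16 h compound exposure of THP-1 cells; compounds (final up to 57.5 uM) added 1 h before LPS (250 ng/mL) and ATP (1.25 mM) stimulation; lower signal means less secretion.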
TDP1 cell CPT: DT40-hTDP1 cell growth loss with CPT. chicken DT40 Tdp1-/-;hTDP1 cells + 20 nM CPT, ATP luminescence, 48 h. Potency, µM (titrated, usually from 46.2 µM), for inactives: top-dose activity change, negative = growth inhibition, hits mostly inhibitors. 420,000 compounds, 12% hits; also: potency is read from the fitted curve at half-maximal effect; nearly all actives have a fitted effect of over 55% in size
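Chicken DT40 Tdp1-/- cells stably complemented with human TDP1 were seeded at 400 cells/well in medium containing 20 nM camptothecin, exposed to pin-transferred compounds, and grown at 37 °C for at least 48 hr. Viability was read as ATP luminescence.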
Active calls of the source: *; u = inconclusive; x = no result given; ! = not active in a repeat; [ ] = another dose, or the depositor's remark. This is one part of a sample in which hits are shown more often than they occur. Unless noted, calls follow the shape of the dose curve; as a rule, active = well fitted curve in the direction sought with a large enough effect; inconclusive = small, poorly fitted or top-dose-only effect, or another doubt; inactive = no such curve, though single readings can be large; an effect the other way counts as inactive or inconclusive. Unless noted, % is scaled to controls: 0 for no effect and ±100 for the full control effect.

SMILES	HT1080 IDH1KD tx	DT40 TDP1 no CPT	HT1080-NT tox	ALOX12 inh	IL1B secr inh	TDP1 cell CPT
CN1C(=O)CC(Sc2ccccc2C(=O)O)C1=O (stereo unspecified)	-9%	-6%	5%[9.24 µM]	-26%	12	-23%
COc1ccc(C(=O)CC(=O)c2ccc(OC)cc2)cc1	-1%	-12%	-16%	11%	-4	2%
CCCCC(O)(CCCC)C(=O)N/N=C(\C)c1ccc(Cl)cc1	-17%	u	-8%	137%	-54*	u
COC(=O)c1ccc(NC(=O)CN(CCc2ccccc2)S(=O)(=O)c2ccc(OC)cc2)cc1	x	21µM*	x	-18%	x	u
Nc1ccc(/C=C/c2ccc3ncccc3c2)cc1	-8%	u	0%	0%	u	u
Cc1noc(C)c1S(=O)(=O)N1CCC(N(CCC(C)C)C2CCOCC2)CC1	x	x	x	13%	x	x
CCC1(OC(=O)CN(C)C)C(=O)OCc2c1cc1n(c2=O)Cc2cc3c(N)cccc3nc2-1 (stereo unspecified)	7.3µM*	0.18µM*	7.3µM*	x	-97*	0.16µM*
C[C@@H]1CN([C@@H](C)CO)S(=O)(=O)c2ccc(Br)cc2O[C@H]1CN(C)C(=O)c1ccccc1F	-2%	u	-5%	10%	-19	u
CC(=O)N1CCc2c(sc3c2c(=O)n(CCc2ccccc2)c(=O)n3Cc2ccccc2C)C1	x	16µM*	x	u	x	15µM*
Cc1ccc(-c2c(C(=O)NCc3ccc(F)cc3)oc(=O)c3ccccc23)cc1	-3%	21µM*!	-2%	-10%	u	u
CCC[C@@H]1CN(Cc2[nH]cc(C)c(=O)c2C)C[C@H]1C(=O)O	x	x	x	144%	x	x
CCCCn1c(-c2ccccc2)cnc1SCC(=O)NCCc1ccc(OC)c(OC)c1	-27%	26µM*	-19%	10%	-77*	23µM*
CC1(C)C2CC=C(/C=N/NC(=S)NCCc3ccccc3)C1C2 (stereo unspecified)	u	u	u	45µM*	u	u
Cn1cnc([N+](=O)[O-])c1Oc1cccc2ccccc12	21µM*	29µM*	u	-5%	x	u
Cc1[nH]c2ccc(C(=O)OC(C)C(=O)NC3CC3)cc2c1C (stereo unspecified)	x	x	x	1%	x	x
CCOc1ccc(-n2ccnc(SCC(=O)NCCc3ccccc3)c2=O)cc1	-11%	u	-13%	-4%	2	u
Cc1ccc(OCc2cc(C(=O)N(C)CCc3ccccn3)no2)cc1C	-1%	u	-5%	-2%	14	26µM*
COc1ccc(NC(=O)CC2C(=O)N(c3ccccc3)C(=O)N2CCC2=CCCCC2)cc1 (stereo unspecified)	x	u	x	5%	x	u
CSc1ccccc1C(=O)NCCOc1ccccc1C	1%	u	1%	0%	-11	u
COc1cccc(C(=O)N(CN2CCCC2=O)c2ccccc2OC)c1	4%	-15%	-6%	-4%	14	-19%
COC(=O)c1ccc(CSc2nc3c([nH]c4ccccc43)c(=O)n2-c2ccc(OC)cc2)o1	x	18µM*	x	-20%	x	18µM*
Cn1c(=O)c2c(nc(SCC(=O)c3cccs3)n2Cc2ccc(F)cc2)n(C)c1=O	0%	12µM*	5%	2%	9	21µM*
CCCc1c(-c2ccccc2)ncn1Cc1ccccc1OC	u	5.8µM*	-27%	-34%	7	7.3µM*
CC(=O)Nc1ccc(NC(=O)c2ccccc2Br)cc1	1%	-1%	1%	4%	-11	4%
Cc1ccc(C(=O)/C=C/c2sccc2C)cc1	x	x	x	-9%	x	x
COc1cc(/C=C2\CCc3c2nc2ccccc2c3C(=O)O)cc(OC)c1OC	u	-17%	u	u	20	-4%
